{"source": "paper PMC7819943", "about": "“Rice protein-binding microarrays: a tool to detect cis-acting elements near promoter regions in rice”", "note": "Whole data set: some 39,000 sequences, median “fluorescence intensity (a.u.)” near 4,300, cut for the highest 2% near 39,000. The sample as a whole holds a higher share of the highest values than the screen did."}
{"biological_target": "T1, OsSMF1 (Oryza sativa, UniProt Q6ZLB0 1-436)", "T1 sequence": "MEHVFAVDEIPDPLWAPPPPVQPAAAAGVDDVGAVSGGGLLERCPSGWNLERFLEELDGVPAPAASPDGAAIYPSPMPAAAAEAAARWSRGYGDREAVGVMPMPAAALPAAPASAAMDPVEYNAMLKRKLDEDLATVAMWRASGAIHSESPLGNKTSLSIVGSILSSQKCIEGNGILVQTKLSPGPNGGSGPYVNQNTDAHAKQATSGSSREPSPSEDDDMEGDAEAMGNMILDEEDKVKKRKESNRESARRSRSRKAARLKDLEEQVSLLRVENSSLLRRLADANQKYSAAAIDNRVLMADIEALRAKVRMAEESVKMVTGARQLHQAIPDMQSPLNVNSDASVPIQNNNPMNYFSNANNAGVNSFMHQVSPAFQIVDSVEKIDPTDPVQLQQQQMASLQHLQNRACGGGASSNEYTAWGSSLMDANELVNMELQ", "experiment": "protein-binding microarray (RPBM); PBS, 2% BSA, 51.3 ng/ul salmon testes DNA, 50 uM zinc acetate, 200 nM TF, 25 C, 1 h; high values mean tight binding", "settings": "protein: recombinant; tags: N-terminal polyhistidine and DsRed monomer fusion (pET32a); chain copies: 2; label: CyDye5-dUTP incorporated in the synthesized complementary strand; 3' TTTTT single-stranded linker to array surface; dsDNA, one strand shown", "procedure,_shortened": "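The binding signal is fluorescence intensity per feature, in arbitrary units, read on an Axon 4000B scanner. Polyhistidine- and DsRed-tagged transcription factors (N-terminal fusions) from E. coli BL21-CodonPlus were purified on Ni–NTA and applied at 200 nM for 1 h at 25 °C to a double-stranded, BSA-blocked custom Agilent array in buffer with 50 µM zinc acetate.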"}
{"sequence": "TGTACATTGTTTGAACTAATCAGTAATCATCACAGTGGTTCGGAGTCACCTAGTGCAG", "binding signal": "3160 fluorescence intensity (a.u.)"}
{"sequence": "CCCTTCCGGCTTCCACGCGTCGGGAACCGAAGTCCAAACCCGGAGTCACCTAGTGCAG", "binding signal": "3360 fluorescence intensity (a.u.)"}
{"sequence": "CAATTATCCGCAACGTATGGCTAGCTCAACCCTACTGTAACGGAGTCACCTAGTGCAG", "binding signal": "3270 fluorescence intensity (a.u.)"}
{"sequence": "GATGACGACGGCGATGACGGCGGGGCGGTTTGGAGCGGGGCGGAGTCACCTAGTGCAG", "binding signal": "4720 fluorescence intensity (a.u.)"}
{"sequence": "GTGTCTGCCTCCGCGTCCGCTTCGTCACGGCGGTGTCGGTCGGAGTCACCTAGTGCAG", "binding signal": "5900 fluorescence intensity (a.u.)"}
{"sequence": "GGAGAAAATTGCGGAGGGGATCCACAGTTCCAGCCGCGTGCGGAGTCACCTAGTGCAG", "binding signal": "3190 fluorescence intensity (a.u.)"}
{"sequence": "CGACTACGAGACGCGAGGTTGAAGACAAGTAAGTACTCCTCGGAGTCACCTAGTGCAG", "binding signal": "65500 fluorescence intensity (a.u.)"}
{"sequence": "GCCTTCCCTTCCTTCCTCTGCCAATGGCCGCGCGTCAGCCCGGAGTCACCTAGTGCAG", "binding signal": "3390 fluorescence intensity (a.u.)"}
{"sequence": "TGTGAATTGCATCAACCGAAAAGTAGATATTGGAGTATTTCGGAGTCACCTAGTGCAG", "binding signal": "65500 fluorescence intensity (a.u.)"}
{"sequence": "ATATGGCATACATGAGAATTTAGAGAATTTACCATCAAATCGGAGTCACCTAGTGCAG", "binding signal": "45500 fluorescence intensity (a.u.)"}
{"sequence": "CTAAAACTCAACATATAAACATGCCACCTCATCATCTATACGGAGTCACCTAGTGCAG", "binding signal": "7400 fluorescence intensity (a.u.)"}
{"sequence": "AGCTGTGCCAACGAGCCCTTAATTAGTTATTATCTCTTCTCGGAGTCACCTAGTGCAG", "binding signal": "44600 fluorescence intensity (a.u.)"}
{"sequence": "GTGTGTGTATGACAGGTGGGACCATATATTAATAGTGTAGCGGAGTCACCTAGTGCAG", "binding signal": "3480 fluorescence intensity (a.u.)"}
{"sequence": "AGCTTGTGTACCCAGGAGATCTACATACTTCGCTACGTCACGGAGTCACCTAGTGCAG", "binding signal": "4570 fluorescence intensity (a.u.)"}
{"sequence": "CGTGCGGCGGATCGTGGTGGACGCGAGCGGCGGCGGCGACCGGAGTCACCTAGTGCAG", "binding signal": "3440 fluorescence intensity (a.u.)"}
{"sequence": "AAAATAATTAAAATAGTACGAGTAGATTCACACAAGATCTCGGAGTCACCTAGTGCAG", "binding signal": "39900 fluorescence intensity (a.u.)"}
{"sequence": "TATATTCAATGCTATGTTTAATGAAACTAATTTGGATATTCGGAGTCACCTAGTGCAG", "binding signal": "65100 fluorescence intensity (a.u.)"}
{"sequence": "CTCACCACCACCGTCGTCATCGTCGTCGTCACCCTCCTCCCGGAGTCACCTAGTGCAG", "binding signal": "6620 fluorescence intensity (a.u.)"}
{"sequence": "GCGAGGGGCGGGGAGAGCAGCGGCGGCGGCGGAGCGCGGCCGGAGTCACCTAGTGCAG", "binding signal": "39200 fluorescence intensity (a.u.)"}
{"sequence": "ATTGCAACCGGAGAGCCTGACCAAAGAAATTCAGATCCTTCGGAGTCACCTAGTGCAG", "binding signal": "3200 fluorescence intensity (a.u.)"}
{"sequence": "CGTCCACCGCGCCGCCGCCGCCCTCCGTCACGCGCGCGCTCGGAGTCACCTAGTGCAG", "binding signal": "3270 fluorescence intensity (a.u.)"}
{"sequence": "TACACTGGTGGATGTGAATCATTGGAATGCATGCCTCCTGCGGAGTCACCTAGTGCAG", "binding signal": "3810 fluorescence intensity (a.u.)"}
{"sequence": "TTTGCCATTAGCGTACTCACCTAATCTAATCATCGGATTACGGAGTCACCTAGTGCAG", "binding signal": "48900 fluorescence intensity (a.u.)"}
{"sequence": "CCGCCTCGCCGCGTGCCTCTGGAACAATCTGGCGCTGCCGCGGAGTCACCTAGTGCAG", "binding signal": "3700 fluorescence intensity (a.u.)"}
{"sequence": "GAAAGCTAGAAGAGAAATTGACCTGGATTGAGTTTTGTGCCGGAGTCACCTAGTGCAG", "binding signal": "4170 fluorescence intensity (a.u.)"}
{"sequence": "CGCAGTTGCTTCTGCAAAAGAGATTGATGACAAGGATCACCGGAGTCACCTAGTGCAG", "binding signal": "3530 fluorescence intensity (a.u.)"}
{"sequence": "AATAACCACGTATATATAACTTCTAACCCTAGTTAACAACCGGAGTCACCTAGTGCAG", "binding signal": "3310 fluorescence intensity (a.u.)"}
{"sequence": "CGTGGTGGACGGCCTCGACGAGGCGATCTGCCCGGTGGCGCGGAGTCACCTAGTGCAG", "binding signal": "3240 fluorescence intensity (a.u.)"}
{"sequence": "CATAATATGGTAGTGTTGTTTCTCATGCAAGTATTGGCGTCGGAGTCACCTAGTGCAG", "binding signal": "3160 fluorescence intensity (a.u.)"}
{"sequence": "GATGAGATGAGGGAGATACCATCAGACTTGCACCAGATGGCGGAGTCACCTAGTGCAG", "binding signal": "3660 fluorescence intensity (a.u.)"}
{"sequence": "TCCATGGCGCCACACGTCACCACCTTCTCACACCCTCGTCCGGAGTCACCTAGTGCAG", "binding signal": "18400 fluorescence intensity (a.u.)"}
{"sequence": "TGCATGTACGATACTGGAGCTGATCCTCGCCATCATATCCCGGAGTCACCTAGTGCAG", "binding signal": "3160 fluorescence intensity (a.u.)"}
{"sequence": "CTCAGTATATATGTTTTGAATTCATTATGACATCTTTACACGGAGTCACCTAGTGCAG", "binding signal": "3360 fluorescence intensity (a.u.)"}
{"sequence": "GGTAGTCTGAAGCCTGTTGGTTATCCTCCTGGGAGTGTTGCGGAGTCACCTAGTGCAG", "binding signal": "3220 fluorescence intensity (a.u.)"}
{"sequence": "GCGAGCGGCCAACTGGGAAGGCGGTGGTGAGGACATCGTGCGGAGTCACCTAGTGCAG", "binding signal": "5400 fluorescence intensity (a.u.)"}
{"sequence": "CGGTCGACCCACCGTCTGCCACGTCAGCTTGCCGCCCACCCGGAGTCACCTAGTGCAG", "binding signal": "22800 fluorescence intensity (a.u.)"}
{"sequence": "TGATGGCGGCTTTAGGTGACATGCAGCATTAAGTGGCATGCGGAGTCACCTAGTGCAG", "binding signal": "4460 fluorescence intensity (a.u.)"}
{"sequence": "ACACAGATCTGCAACCAAAACAAATGCAACACTAAACACCCGGAGTCACCTAGTGCAG", "binding signal": "26100 fluorescence intensity (a.u.)"}
{"sequence": "ACAAATTATAAGTAACAAACTTTTGTGACGTATAGTAGCCCGGAGTCACCTAGTGCAG", "binding signal": "4440 fluorescence intensity (a.u.)"}
{"sequence": "TATGGAGTGAAATGTCAGACTCCAAATGACTTATATGATGCGGAGTCACCTAGTGCAG", "binding signal": "64100 fluorescence intensity (a.u.)"}
{"sequence": "TATATTTCATTAATATAAATAAAATTAAAATGTTACTTAACGGAGTCACCTAGTGCAG", "binding signal": "25600 fluorescence intensity (a.u.)"}
{"sequence": "TGAAAATATATTCAATTATTGATTCGATAAAACTAATTTACGGAGTCACCTAGTGCAG", "binding signal": "3460 fluorescence intensity (a.u.)"}
{"sequence": "AGAGAGCAGTGGAGTGCTGTCAGCCGTTGGATGGCCATCCCGGAGTCACCTAGTGCAG", "binding signal": "3400 fluorescence intensity (a.u.)"}
{"sequence": "AAACACGCGGCATGGCGTGCCGCGATGCAGTCGGAGATGGCGGAGTCACCTAGTGCAG", "binding signal": "48600 fluorescence intensity (a.u.)"}
{"sequence": "CACGATTGCTCGGTGAGCACTGAGCAGTGACCTCATTCGGCGGAGTCACCTAGTGCAG", "binding signal": "3820 fluorescence intensity (a.u.)"}
{"sequence": "GTGAGAGAAGCCGCCTTGGATGATGTCAACCATGGTGGCGCGGAGTCACCTAGTGCAG", "binding signal": "6930 fluorescence intensity (a.u.)"}
{"sequence": "GATCTCCTTTACACGTGATGTTGACGTGGCGTTTAGGTGGCGGAGTCACCTAGTGCAG", "binding signal": "26500 fluorescence intensity (a.u.)"}
{"sequence": "AGACACAGCACACCCACTCACTCTGCTCACTCTCCCATACCGGAGTCACCTAGTGCAG", "binding signal": "39100 fluorescence intensity (a.u.)"}
{"sequence": "GTTAGCGTGGCATGCCACGTCATCTCACGAAGCGGGTTAGCGGAGTCACCTAGTGCAG", "binding signal": "18100 fluorescence intensity (a.u.)"}
{"sequence": "GGTGTCGCGTCGCGTCTGCAGTAGAAATGGAAGCCTGGGGCGGAGTCACCTAGTGCAG", "binding signal": "3230 fluorescence intensity (a.u.)"}
{"sequence": "TTCTTCCCTTCACATAGGAATTGGATGATGTGGAGACTTTCGGAGTCACCTAGTGCAG", "binding signal": "7630 fluorescence intensity (a.u.)"}
{"sequence": "CAACCAAGCAAGCGGCAGCAGAGCGCGAGTCATGCGACCCCGGAGTCACCTAGTGCAG", "binding signal": "3180 fluorescence intensity (a.u.)"}
{"sequence": "CCGTTAGCCTCCAACGATCCAAACCGCCTCGTCATAAATACGGAGTCACCTAGTGCAG", "binding signal": "3460 fluorescence intensity (a.u.)"}
{"sequence": "AACTCTCCAGTCTCCACCCACCTCACTCCACAGTCCACACCGGAGTCACCTAGTGCAG", "binding signal": "3150 fluorescence intensity (a.u.)"}
